Records with an inconclusive call do not appear. Where a call stands in place of a potency, no number is given. A number with no mark means an inactive call. Calls of active or inactive are those of the source. Unless noted, calls follow the shape of the dose curve; as a rule, active = well fitted curve in the direction sought with a large enough effect in the repeat runs; inconclusive = weak or mixed curves; inactive = no such curve, though single readings can be large; an effect the other way counts as inactive or inconclusive.
Target: Androgen receptor (Homo sapiens) (UniProt P10275)
Sequence (P10275 whole entry, looked up): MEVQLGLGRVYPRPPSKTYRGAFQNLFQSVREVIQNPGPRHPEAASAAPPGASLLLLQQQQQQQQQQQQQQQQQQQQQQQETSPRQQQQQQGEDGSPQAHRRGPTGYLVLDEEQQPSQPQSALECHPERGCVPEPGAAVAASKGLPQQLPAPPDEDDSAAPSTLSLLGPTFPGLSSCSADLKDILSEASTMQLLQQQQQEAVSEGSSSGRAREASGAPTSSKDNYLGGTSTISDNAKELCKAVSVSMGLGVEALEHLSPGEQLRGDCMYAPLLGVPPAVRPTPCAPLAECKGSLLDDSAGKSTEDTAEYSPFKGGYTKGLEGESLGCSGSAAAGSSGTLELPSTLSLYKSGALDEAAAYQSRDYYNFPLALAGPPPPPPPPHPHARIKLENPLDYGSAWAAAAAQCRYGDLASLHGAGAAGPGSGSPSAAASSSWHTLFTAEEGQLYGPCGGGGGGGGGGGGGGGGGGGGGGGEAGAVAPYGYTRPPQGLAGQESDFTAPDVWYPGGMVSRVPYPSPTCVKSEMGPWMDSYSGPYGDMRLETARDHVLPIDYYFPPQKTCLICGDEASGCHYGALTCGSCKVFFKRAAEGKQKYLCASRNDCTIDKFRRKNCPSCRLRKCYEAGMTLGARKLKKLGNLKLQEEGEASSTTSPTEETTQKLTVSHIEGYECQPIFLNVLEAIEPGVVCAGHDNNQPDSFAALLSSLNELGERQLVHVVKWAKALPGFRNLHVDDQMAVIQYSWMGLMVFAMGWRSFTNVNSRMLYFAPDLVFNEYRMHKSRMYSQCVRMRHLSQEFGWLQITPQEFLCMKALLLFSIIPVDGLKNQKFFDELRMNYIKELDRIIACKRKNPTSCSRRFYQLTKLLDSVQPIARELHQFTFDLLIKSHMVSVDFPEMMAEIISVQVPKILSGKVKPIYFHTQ
Assay: qHTS assay to identify small molecule antagonists of the androgen receptor (AR) signaling pathway using the MDA cell line in the presence of 0.5 nM R1881 (AID 1259243); also: nearly all actives have a fitted effect of over 50% in size
Settings: MDA-kb2 MMTV-luciferase, R1881 0.5 nM, 16 h; series mostly up to 42.5 µM
Summary of the method: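 Stably transfected MDA-kb2 cells express luciferase from an MMTV promoter bearing both AR and GR response elements. Compounds plus 0.5 nM R1881 (final) were incubated 16 hr at 37C without CO2, then luminescence measured.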

Row | Structure (SMILES) | outcome | activity, negative = inhibition
1 | OC(CCN1CCCCC1)(c1ccccc1)c1ccccc1 | inactive | –
2 | O=C(CN1CCN(Cc2ccc3c(c2)OCO3)CC1)N1c2ccccc2Sc2ccccc21 | inactive | –
3 | CCN(CC)C(=O)C1CN2CCc3cc(OC)c(OC)cc3C2CC1OC(C)=O (stereo not given) | inactive | –
4 | C=CCCCCCCCCCCC | – | 5.11% [at 8.39 µM]
5 | CCCCCCCCCCCCCCCCCCN(C)C | inactive | –
6 | Cc1ncc([N+](=O)[O-])n1CC(O)CCl (stereo not given) | inactive | –

Target: Estrogen receptor (Homo sapiens) (UniProt P03372)
Sequence (P03372 whole entry, looked up): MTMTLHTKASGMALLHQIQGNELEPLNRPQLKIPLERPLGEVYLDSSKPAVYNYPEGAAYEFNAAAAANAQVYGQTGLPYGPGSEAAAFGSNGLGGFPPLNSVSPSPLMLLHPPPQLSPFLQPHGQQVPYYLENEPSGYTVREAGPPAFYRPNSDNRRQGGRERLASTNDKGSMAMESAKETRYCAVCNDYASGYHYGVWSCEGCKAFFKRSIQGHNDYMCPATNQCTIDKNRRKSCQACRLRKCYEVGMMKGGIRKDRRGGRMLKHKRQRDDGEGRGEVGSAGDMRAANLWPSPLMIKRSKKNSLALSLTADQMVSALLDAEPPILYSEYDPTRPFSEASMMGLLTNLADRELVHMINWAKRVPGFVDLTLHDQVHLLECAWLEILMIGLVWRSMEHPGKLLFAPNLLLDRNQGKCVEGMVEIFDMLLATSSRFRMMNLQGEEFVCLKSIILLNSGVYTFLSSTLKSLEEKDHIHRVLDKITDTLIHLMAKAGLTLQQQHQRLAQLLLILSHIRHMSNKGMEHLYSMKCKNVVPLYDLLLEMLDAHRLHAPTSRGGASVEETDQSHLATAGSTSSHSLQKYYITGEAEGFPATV
Assay: qHTS assay to identify small molecule antagonists of the estrogen receptor alpha (ER-alpha) signaling pathway using the BG1 cell line in the presence of 0.1 nM 17-beta-estradiol (AID 1259244); also: nearly all actives have a fitted effect of over 50% in size
Settings: VM7Luc4E2 (BG1) ERE-luciferase, antagonist mode, 0.1 nM E2, 22 h; series mostly up to 92.4 µM
Summary of the method: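 Antagonist mode: compounds in DMSO are pinned onto VM7Luc4E2 reporter cells, 0.1 nM final 17beta-estradiol is added, and after 22 h at 37C luciferase luminescence is measured with ONE-Glo.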

Row | Structure (SMILES) | Potency
7 | O=C(O)CCNC(=O)c1ccccc1 | inactive
8 | CCOC(=O)C(=O)c1csc(NC=O)n1 | inactive
9 | CCC(CO)CO | inactive
10 | Nc1nc(=O)n([C@@H]2O[C@H](CO)[C@@H](O)[C@@H]2F)cc1I | inactive
11 | OC(CCN1CCCCC1)(c1ccccc1)c1ccccc1 | inactive
12 | Cc1nc(C)nc(N2C[C@@H](C)N(c3ccnc([C@@H](C)O)n3)[C@@H](C)C2)n1 | inactive
13 | COc1ccc(NS(=O)(=O)c2ccc(N)cc2)nn1 | inactive
14 | NS(=O)(=O)c1ccc(Cl)c(S(N)(=O)=O)c1 | inactive
15 | NC(=O)NNC(N)=O | inactive
16 | CCCCCCCCCCCCCCCCCCN(C)C | inactive
17 | O=C(/C=C/c1ccccc1)NCCO | inactive
18 | CCc1nccnc1C | inactive
19 | C=CCOc1c(Br)cc(C(C)(C)c2cc(Br)c(OCC=C)c(Br)c2)cc1Br | inactive
20 | FC(F)(F)/C(=N\OCC1OCCO1)c1ccc(Cl)cc1 | inactive
21 | Cc1ccccc1OCC1CO1 (stereo not given) | inactive
22 | CC(C)COC(=O)CC(C(=O)OCC(C)C)S(=O)(=O)O (stereo not given) | inactive
23 | CO[Si](CCCCl)(OC)OC | inactive

Test system: not listed separately
Assay: qHTS assay to identify small molecule phospholipidosis (PLD) inducers (AID 1259344; active = well fitted curve in the direction sought with a large enough effect; an effect the other way counts as inactive or inconclusive)
Settings: HepG2 phospholipidosis, LipidTOX Red imaging, 24 h; series mostly up to 38.3 µM
Summary of the method: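 Image-based: LipidTOX Red pit count/intensity per well and per cell; HepG2, 24 h compound at 37 C, PFA fixation, Hoechst counterstain.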

Row | Structure (SMILES) | outcome
24 | CCCCCCCCCCCCCCCC(=O)NCCO | inactive
25 | O=C(O)CCNC(=O)c1ccccc1 | inactive
26 | OC(CCN1CCCCC1)(c1ccccc1)c1ccccc1 | inactive
27 | COc1ccc(NS(=O)(=O)c2ccc(N)cc2)nn1 | inactive
28 | O=C(CN1CCN(Cc2ccc3c(c2)OCO3)CC1)N1c2ccccc2Sc2ccccc21 | inactive
29 | NS(=O)(=O)c1ccc(Cl)c(S(N)(=O)=O)c1 | inactive
30 | O=C(Oc1ccccc1C(=O)O)c1ccccc1O | inactive
31 | COc1cc2c3cc1Oc1cc(ccc1O)C[C@@H]1c4c(cc(OC)c(O)c4Oc4ccc(cc4)C[C@@H]3N(C)CC2)CC[N+]1(C)C | inactive
32 | O=C(/C=C/c1ccccc1)NCCO | inactive
33 | C[C@H](CCC(=O)O)[C@H]1CC[C@H]2[C@@H]3[C@H](O)C[C@@H]4C[C@H](O)CC[C@]4(C)[C@H]3C[C@H](O)[C@]12C | inactive
34 | Cc1ncc([N+](=O)[O-])n1CC(O)CCl (stereo not given) | inactive

Test system: not listed separately
Assay: qHTS assay to identify small molecule HDAC inhibitors (AID 1259364);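 also: wild-type HCT-116 cells with endogenous class I/II HDAC activity; top concentration of the series differs between compounds; nearly all actives have a fitted effect of over 45% in size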
Settings: HCT-116 HDAC-Glo I/II luminescence, 2 h; series mostly up to 92.4 µM
Summary of the method: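 Cells (HCT-116, wild type) are seeded at 1,500 per well, incubated overnight, treated with compound in DMSO for 2 hr, then developed with HDAC-Glo I/II reagent for 30 min at room temperature.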

Row | Structure (SMILES) | Potency | activity change, negative = inhibition
35 | CCCCCCCCCCCCCCCC(=O)NCCO | inactive | –
36 | C=COCCOCCOC=C | inactive | –
37 | C=C(C)[C@@H]1CC[C@@H](C)C[C@@H]1O | inactive | –
38 | O=C(O)CCNC(=O)c1ccccc1 | inactive | –
39 | CCOC(=O)C(=O)c1csc(NC=O)n1 | inactive | –
40 | CCC(CO)CO | inactive | –
41 | Nc1nc(=O)n([C@@H]2O[C@H](CO)[C@@H](O)[C@@H]2F)cc1I | inactive | –
42 | COc1ccc(N=Nc2cc(C)c(N=Nc3ccc(S(=O)(=O)O)cc3)cc2OC)cc1 | inactive | –
43 | OC(CCN1CCCCC1)(c1ccccc1)c1ccccc1 | inactive | –
44 | Cc1nc(C)nc(N2C[C@@H](C)N(c3ccnc([C@@H](C)O)n3)[C@@H](C)C2)n1 | inactive | –
45 | COc1ccc(NS(=O)(=O)c2ccc(N)cc2)nn1 | inactive | –
46 | O=C(CN1CCN(Cc2ccc3c(c2)OCO3)CC1)N1c2ccccc2Sc2ccccc21 | inactive | –
47 | NS(=O)(=O)c1ccc(Cl)c(S(N)(=O)=O)c1 | inactive | –
48 | CCCCCC1CCCC(=O)O1 (stereo not given) | inactive | –
49 | C=C(C)C(=O)OC1CC(C)CC(C)(C)C1 (stereo not given) | inactive | –
50 | C=C[C@@H](C)CCC=C(C)C | inactive | –
51 | CCN(CC)C(=O)C1CN2CCc3cc(OC)c(OC)cc3C2CC1OC(C)=O (stereo not given) | inactive | –
52 | O=C(Oc1ccccc1C(=O)O)c1ccccc1O | inactive | –

Row | Structure (SMILES) | Potency | activity change, negative = inhibition
53 | NC(=O)NNC(N)=O | inactive | –
54 | C=CCCCCCCCCCCC | – | 4.91% [at 8.39 µM]
55 | CCCCC(C)C(=O)O (stereo not given) | inactive | –
56 | CCCCCCCCCCCCCCCCCCN(C)C | inactive | –
57 | COc1cc2c3cc1Oc1cc(ccc1O)C[C@@H]1c4c(cc(OC)c(O)c4Oc4ccc(cc4)C[C@@H]3N(C)CC2)CC[N+]1(C)C | inactive | –
58 | CCC(C)(CCC(C)C)C(=O)[O-].CCC(C)(CCC(C)C)C(=O)[O-].[Zn+2] (stereo not given) | inactive | –
59 | CCc1nccnc1C | inactive | –
60 | C=CCOc1c(Br)cc(C(C)(C)c2cc(Br)c(OCC=C)c(Br)c2)cc1Br | inactive | –
61 | SCCSCCS | inactive | –
62 | CN(C)CCCNCCC#N | inactive | –
63 | FC(F)(F)/C(=N\OCC1OCCO1)c1ccc(Cl)cc1 | inactive | –
64 | FC(F)(F)c1ccc(Cl)cc1Cl | inactive | –
65 | Cc1ccccc1OCC1CO1 (stereo not given) | inactive | –
66 | C[C@H](CCC(=O)O)[C@H]1CC[C@H]2[C@@H]3[C@H](O)C[C@@H]4C[C@H](O)CC[C@]4(C)[C@H]3C[C@H](O)[C@]12C | inactive | –
67 | CCCCCCCC[Si](OCC)(OCC)OCC | inactive | –
68 | CC(C)COC(=O)CC(C(=O)OCC(C)C)S(=O)(=O)O (stereo not given) | inactive | –
69 | Cc1ncc([N+](=O)[O-])n1CC(O)CCl (stereo not given) | inactive | –
70 | CO[Si](CCCCl)(OC)OC | inactive | –
